Luciferase inh: Firefly luciferase inhibition profiling of diverse chemical library using quantitative high-throughput screening | purified P. pyralis luciferase, luminescence, biochemical | Luciferin 4-monooxygenase (Photinus pyralis), P08659 | Potency, µM (doses to about 115 µM), most hits filed as inhibitors | AID 1347043, 2019 | actives 2.5% (n = 76,000); further: nearly all actives have a fitted effect of over 65% in size
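Inhibitors were tested against purified firefly luciferase in a biochemical, low-substrate format (both substrates at 10uM) and luminescence measured with a CCD imager.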
hNpr1 antagonist: Natriuretic polypeptide receptor (hNpr1) antagonism - Primary qHTS | HEK293 hNpr1 GloSensor cGMP, ANP-stimulated luminescence | Potency, µM (titrated, usually from 46.3 µM), usual class: inhibitors | actives 1.6% (n = 76,000); calls by dose curve; further: nearly all actives have a fitted effect of over 60% in size
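HEK293 cells stably expressing human Npr1 and cGMP GloSensor pGS-40F, loaded 2 h with 2% GloSensor reagent, given compound 30 min at room temperature. Luminescence read before and 20 min after 0.1 nM hNppA.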
HEK cytotox: Cytotoxic Profiling in HEK 293 Cell Line of Diverse Libraries Using Quantitative High-Throughput Screening | AID 1345083, 2018 | HEK 293 viability, ATP luminescence (CellTiter-Glo), 48-72 h | Potency, µM (highest dose often 115 µM), usual class: inhibitors | actives 6.6% (n = 94,000); further: nearly all actives have a fitted effect of over 60% in size
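Viability of HEK 293 cells, plated at 250 cells/well, was judged by cellular ATP after compound treatment for 48 or 72 hr. Luminescence was imaged 10 min after CellTiter-Glo addition at room temperature.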
NIH3T3 tox: Cytotoxic Profiling in NIH 3T3 Cell Line of Diverse Libraries Using Quantitative High-Throughput Screening. NIH 3T3 viability, CellTiter-Glo ATP luminescence, 48-72 h. Potency, µM (highest dose often 96.7 µM), most hits filed as inhibitors. actives 4.3% (n = 94,000). AID 1345082, 2018; further: nearly all actives have a fitted effect of over 55% in size
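NIH 3T3 cells at 400 cells/well received 23 nL of compound by pintool and were incubated 48 or 72 h at 37 °C. Viability was read as ATP-coupled CellTiter-Glo luminescence.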
Large screens that a line does not name were inactive. In the library only some 11% were active in any assay of this set; here they are far more common. Unless noted, the call rests on the fitted dose curve; in most records, active means well fitted curve in the direction sought with a large enough effect; inconclusive means small, poorly fitted or top-dose-only effect, or another doubt; inactive means no such curve, though single readings can be large; an effect the other way counts as inactive or inconclusive.

COCCCNC(=O)c1nc2sccn2c1-c1ccc(F)cc1	NIH3T3 tox inconclusive (no result: Luciferase inh, hNpr1 antagonist)
C=CCOCC(O)CN1CCC(=O)N(Cc2ccco2)Cc2c1ccc(OC)c2OCC=C (centres undefined)	HEK cytotox inconclusive (no result: Luciferase inh, hNpr1 antagonist)
COc1cccc(NC(=O)C2(C)CCc3cnc(NCc4ccccc4)nc32)c1 (centres undefined)	HEK cytotox 70.8µM, NIH3T3 tox inconclusive
CN(C)C(=O)c1ccc2c(c1)n(Cc1ccc(F)cc1)c(=O)c1ccnn12	none
CC1(c2ccccc2)N(Cc2ccccc2C#N)C(=O)OC12CCN(C(=O)Cc1ccccn1)CC2 (centres undefined)	NIH3T3 tox 28.2µM
CCOC(=O)c1ccc(N2CCN(C(=O)C3=CC(C)(C)COc4ccc(OC)cc43)CC2)cc1	HEK cytotox 35µM, NIH3T3 tox inconclusive (no result: Luciferase inh, hNpr1 antagonist)
Cc1ccc(OC(=O)N2CCC(Oc3ccc4c(cnn4CCC(=O)O)c3)CC2)cc1	NIH3T3 tox 35µM
CCOCCN1C(=O)COC[C@@H]1[C@H](O)c1ccc(NC(=O)c2ccccc2)cc1	none
CN(Cc1cccn1C)C1CCCc2ccccc21 (centres undefined)	none
O=C(CC1CCCC1)N1CCCC(c2noc(COc3ccccc3)n2)C1 (centres undefined)	HEK cytotox inconclusive, NIH3T3 tox inconclusive
Cc1nn2c(c1-c1cccnc1N1CCOCC1)N(Cc1ccccc1)CCC2	HEK cytotox 63.1µM, NIH3T3 tox inconclusive
CN(Cc1cnn(-c2ccccc2)c1)Cc1cc2ccccc2[nH]c1=O	none
CN1CCC2(C1)CN(CC1CCOCC1)c1ccc(C(=O)Nc3ccccc3)cc12 (centres undefined)	Luciferase inh 50µM, HEK cytotox 100µM, NIH3T3 tox inconclusive
COc1ccccc1-c1cccc(C(=O)O)c1	none (no result: Luciferase inh, hNpr1 antagonist)
OCc1cccc(-c2ccc3ncc(Nc4cccc(C(F)(F)F)c4)n3n2)c1	HEK cytotox inconclusive, NIH3T3 tox 50µM
c1ccc(OCC2CN(Cc3ccncc3)CC23CN(c2ccccc2)C3)cc1 (centres undefined)	HEK cytotox inconclusive, NIH3T3 tox 89µM
COc1ccc(-c2ccc(C(=O)Nc3cccc(C(F)(F)F)c3)cc2)nn1	HEK cytotox inconclusive (no result: Luciferase inh, hNpr1 antagonist)
O=C(Nc1cccc(-c2nnc3n2CCCC3)c1)c1cc(C2CC2)[nH]n1	Luciferase inh 20µM, hNpr1 antagonist inconclusive
CN1CCc2c([nH]c3ccccc23)C12CCN(C(=O)C1CC1)CC2	HEK cytotox inconclusive
c1ccc(-c2nnc3ccc(N4CCc5ccccc5C4)nn23)nc1	HEK cytotox 70.8µM, NIH3T3 tox inconclusive
COc1ncccc1-c1nccc2c(=O)cc(N(C)c3ccccc3)oc12	HEK cytotox inconclusive, NIH3T3 tox 35µM
c1ccc(CN[C@H]2CO[C@H]3[C@@H]2OC[C@@H]3n2cc(CC3CCCCC3)nn2)cc1	HEK cytotox inconclusive, NIH3T3 tox 35µM
O=C(Nc1ccccc1)[C@@H]1C[C@@H](c2cccc(C(F)(F)F)c2)N(CC2CCOCC2)C1	hNpr1 antagonist inconclusive, HEK cytotox 56.2µM, NIH3T3 tox inconclusive
Cc1ncoc1C(=O)NCc1cc(Cl)cc2c(C)c(-c3ccccc3)[nH]c12	Luciferase inh inconclusive, hNpr1 antagonist 2.8µM, HEK cytotox inconclusive, NIH3T3 tox inconclusive
Clc1ccc(CN2CCC[C@H]2c2nc(-c3ccc(N4CCOCC4)nc3)no2)cc1	Luciferase inh inconclusive, hNpr1 antagonist inconclusive, HEK cytotox 63µM, NIH3T3 tox inconclusive
O=c1cc(-c2ccccn2)oc2c(NC3CCOCC3)nccc12	NIH3T3 tox 14µM
O=C(O)c1cccc(-c2n[nH]c3c2CC(=O)N(c2ccccc2)C3)c1	Luciferase inh 63µM, HEK cytotox inconclusive, NIH3T3 tox inconclusive
COc1cc(CN(C)C(=O)c2c(C)noc2-c2ccc(C(C)(C)C)cc2)cc(OC)c1OC	HEK cytotox 39.8µM, NIH3T3 tox inconclusive
COc1cccc(CN2CCCCC2c2nc(CCOCC3CC3)no2)c1 (centres undefined)	HEK cytotox inconclusive (no result: Luciferase inh, hNpr1 antagonist)
COCC(=O)N1CC(C(=O)NCc2cccc(F)c2)CC(c2ccc(F)c(C)c2)C1 (centres undefined)	HEK cytotox inconclusive
COCCn1c(=O)c(C(=O)N2CCN([S+](=O)([O-])c3cccs3)CC2)nc2cccnc21	none (no result: Luciferase inh, hNpr1 antagonist)
O=C(NC1CCOCC1)C1CCCCN1Cc1ccc(-c2cccs2)cc1 (centres undefined)	HEK cytotox 44.7µM, NIH3T3 tox inconclusive (no result: Luciferase inh, hNpr1 antagonist)
COc1ccc(C(=O)N2CCC[C@H](n3c(=O)n(CC4CC4)c4cccnc43)C2)c(OC)c1	HEK cytotox inconclusive (no result: Luciferase inh, hNpr1 antagonist)
C=CCOc1c(OC)ccc2c1CN(Cc1ccccc1)C(=O)CCN2CC(O)COc1ccc(OC)cc1 (centres undefined)	HEK cytotox inconclusive, NIH3T3 tox 40µM (no result: Luciferase inh, hNpr1 antagonist)
Clc1ccc(C2Cn3nnc(-c4noc(C5CCCC5)n4)c3CO2)cc1 (centres undefined)	HEK cytotox inconclusive
COc1ccccc1-c1cccc(CN2CCC(NC(=O)Cc3cccc(Cl)c3)CC2)c1	HEK cytotox inconclusive, NIH3T3 tox 25.1µM (no result: Luciferase inh, hNpr1 antagonist)
O=C(c1ccc(C(F)(F)F)cc1)N1CCC(c2nn(-c3ccccn3)c(=O)[nH]2)CC1	none (no result: Luciferase inh, hNpr1 antagonist)
COc1ccc(-c2ccc3c(c2)C(=O)N2CC[C@H](NC(=O)CSC)[C@H]2C(=O)N3)cc1	Luciferase inh 25.1µM, HEK cytotox inconclusive, NIH3T3 tox inconclusive
CCCC(=O)Nc1cc(-c2ccncc2)nn1C	none (no result: Luciferase inh, hNpr1 antagonist)
Cc1nn(-c2ccccc2)c2c1C(C1CC1)N(C1CCN(Cc3cccc(C(F)(F)F)c3)CC1)C2=O (centres undefined)	none (no result: Luciferase inh, hNpr1 antagonist)
COc1cccc(-c2cc3c(=O)n(CCNC(=O)c4ccoc4)ccn3n2)c1	Luciferase inh inconclusive, HEK cytotox 45µM
COc1ccc2c(c1)C(C(=O)Nc1cc([S+](=O)([O-])N3CCOCC3)ccc1C)=CC(C)(C)CO2	HEK cytotox inconclusive (no result: Luciferase inh, hNpr1 antagonist)
COC(=O)[C@@H]1Cc2ncn(Cc3ccccc3)c2CN1C(=O)c1ccc(OC)cc1	none
Cn1nccc1C(=O)N1CCC(Oc2ccccc2-c2nc(-c3ccccc3)no2)C1 (centres undefined)	HEK cytotox inconclusive, NIH3T3 tox inconclusive
CCOc1ccc(C(=O)N2CCCN(c3cc(-c4ccc(OC)cc4)[nH]n3)CC2)cc1OCC	HEK cytotox inconclusive
O=C(NC1CCCN(c2cc(-c3ccc(Cl)cc3)[nH]n2)C1)c1ccccn1 (centres undefined)	Luciferase inh 39.8µM, HEK cytotox 44.7µM, NIH3T3 tox inconclusive

Screens deposited in PubChem by National Center for Advancing Translational Sciences (NCATS).
